Measurements published in PubChem BioAssay (EPA / NIEHS).
Inconclusive results are not listed. Activity calls are given as the source filed them. The calls were made as follows: active = hit-call score of the fitted dose curve at least 0.9, where 1 is the maximum; inconclusive = response in the unintended direction; inactive = score below 0.9.

assay: TOX21_p53_BLA_p4_viability: Viability Assessment in the Tox21 HCT-116 p53 Agonism Beta-lactamase Assay, Phase 4 (AID 2283597);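 also: hits lower the luminescence signal meaning cytotoxicity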
How it was run: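 HCT116 p53-bla cells (4000/well) rested 5 h at 37C, then received compounds in DMSO (217-fold dilution) for 16 h at 37C, 5% CO2. CellTiter-Glo was added after the CCF4-AM read, and luminescence was read after 30 min at room temperature.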

SMILES | outcome | AC50
CCCCCCCCCCC(=O)O | inactive | –
O=C(O)Cc1cccc(-c2cc(CCCCCCc3ccc(O[C@H]4O[C@H](CO)[C@@H](O)[C@H](O)[C@@H]4O)c(-c4cccc(CC(=O)O)c4)c3)ccc2O[C@H]2O[C@H](CO)[C@@H](O)[C@H](O)[C@@H]2O)c1 | inactive | –
Nc1cccc(S(=O)(=O)O)c1 | inactive | –
CCC(CC)(CC(=O)Nc1cccc(/C=C/c2nc(C3CCC3)cs2)c1)C(=O)O | inactive | –
Clc1ccc2c(c1)CCc1cccnc1C2=C1CCNCC1 | inactive | –
C=Cc1ccccc1 | inactive | –
CCCCC(CC)COC(=O)C(C#N)=C(c1ccccc1)c1ccccc1 (stereo not given) | inactive | –
Cc1cc(N)c2cc(NC(=O)Nc3ccc4nc(C)cc(N)c4c3)ccc2n1 | – | 29.7 µM (active)
CC(C)OC(=O)C(C)N(C(=O)c1ccccc1)c1ccc(F)c(Cl)c1 (stereo not given) | inactive | –
NC(N)=NC(=O)Cc1c(Cl)cccc1Cl | inactive | –
CC(C)CN(C[C@@H](O)[C@H](Cc1ccccc1)NC(=O)O[C@H]1CO[C@H]2OCC[C@H]21)S(=O)(=O)c1ccc(N)cc1 | inactive | –
O=C1c2ccccc2Cc2ccccc21 | inactive | –
Cc1c(O)c(=O)ccn1C | inactive | –
CCCC1([C@H](O)C/C=C/[C@H]2[C@H](O)CC(=O)[C@@H]2CCCCCCC(=O)OC)CCC1 | – | 36.3 µM (active)
CCCCCCCCCCCCCCCC[N+](C)(C)CCN(Cc1ccc(OC)cc1)c1ncccn1 | – | 17.3 µM (active)
COc1cc(NC(C)CCCN)c2ncccc2c1 (stereo not given) | inactive | –
O=C(O)COc1ccc(C(=O)c2cccs2)c(Cl)c1Cl | inactive | –
CC(C)N1CCN(c2ccc(OC[C@H]3CO[C@](Cn4cncn4)(c4ccc(Cl)cc4Cl)O3)cc2)CC1 | – | 10.3 µM (active)
COc1cc2c(cc1OC)-c1cc(=Nc3c(C)cc(C)cc3C)n(C)c(=O)n1CC2 | – | 36 µM (active)
Nc1nc(-c2ccccc2)c(Br)c(=O)[nH]1 | inactive | –

SMILES | outcome | AC50
Cc1cc(CC(=O)O)c(C)n1-c1ccc(Cl)cc1 | inactive | –
c1ccncc1 | inactive | –
OCC1O[C@@H](O[C@@H]2C(CO)OC(O)C(O)C2O)C(O)C(O)C1O (stereo not given in full) | inactive | –
CCNC(=O)N1CCN(CCCC(c2ccc(F)cc2)c2ccc(F)cc2)CC1 | inactive | –
CN1CCN(CCC=C2c3ccccc3Sc3ccc(S(=O)(=O)N(C)C)cc32)CC1 | – | 34.9 µM (active)
C=CCCC | inactive | –
COC(=O)C1=C(C)NC(C)=C(C(=O)O[C@@H]2CCCN(Cc3ccccc3)C2)[C@@H]1c1cccc([N+](=O)[O-])c1 | inactive | –
CCCC[P+](C)(CCCC)CCCC | inactive | –
O=C(O[C@H]1CN2CCC1CC2)N1CCc2ccccc2[C@@H]1c1ccccc1 | inactive | –
S=c1nccc[nH]1 | inactive | –
CCOc1ccc(NC(C)=O)cc1N | inactive | –
CCOC(=O)NNc1ccc(N(CC)CC(C)O)nn1 (stereo not given) | inactive | –
O=C(O)c1ccc(OCCCOc2ccc(C(=O)O)cc2)cc1 | inactive | –
CCCCCCCCCCCC(=O)OC[C@@H](O)[C@H]1OC[C@H](OCCO)[C@H]1OCCO | inactive | –
CCCCCC1Nc2cc(C(F)(F)F)c(S(N)(=O)=O)cc2S(=O)(=O)N1 (stereo not given) | inactive | –
Cc1c(C(=O)O)cccc1[N+](=O)[O-] | inactive | –
CC(C)(C)NC[C@H](O)COc1ccccc1C1CCCC1 | inactive | –
O=P(O)(O)C(Sc1ccc(Cl)cc1)P(=O)(O)O | inactive | –
c1ccc(CNCCNCc2ccccc2)cc1 | inactive | –
CCOC(=O)c1cnc2c(cnn2CC)c1NN=C(C)C | inactive | –
